Compound activity deposited in PubChem BioAssay by several laboratories.
Shown are actives, neighbours in structure and some others; about 4.2% of the full set was active somewhere.
RecA splice inh: Mtb RecA intein splicing inhibition | inhibition, % (test concentration not listed) | actives 0.75% (n = 290,000) | cell-free RecA intein splicing, fluorescence | AID 2221 | P9WHJ3; in the data active means inhibition above about 30%;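 further: 0% = vehicle wells and 100% = reference inhibitor control wells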
FBA Mtb inh: inhibits M. tuberculosis FBA enzyme | inhibition, % at 1 µM | P9WQA3 | actives 2.3% (n = 360,000) | purified M. tuberculosis FBA, fluorescence read-out; in the data active means inhibition above about 27%;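 further: 0% = vehicle and 100% = reference inhibitor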
Target sequence (P9WQA3 whole entry, looked up): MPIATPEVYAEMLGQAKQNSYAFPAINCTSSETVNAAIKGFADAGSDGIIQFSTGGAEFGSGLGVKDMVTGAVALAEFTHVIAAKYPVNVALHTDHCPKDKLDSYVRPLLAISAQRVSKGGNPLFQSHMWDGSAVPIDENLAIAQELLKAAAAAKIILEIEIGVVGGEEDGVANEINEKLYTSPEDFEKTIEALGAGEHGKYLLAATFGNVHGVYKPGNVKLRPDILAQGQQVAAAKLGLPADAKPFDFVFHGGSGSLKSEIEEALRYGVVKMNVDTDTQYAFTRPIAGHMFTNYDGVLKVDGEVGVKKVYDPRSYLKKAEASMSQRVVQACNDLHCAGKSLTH
Mtb betalactam: beta-lactam sensitization of Mtb H37Rv. M. tuberculosis H37Rv growth with meropenem, percent inhibition. inhibition, % at 25 µM. actives 0.27% (n = 330,000). AID 434955; call rule not given here;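 further: growth measured after seven days incubation then overnight dye step; 0% = bacteria only wells and 100% = bacteria with antibiotic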
CCHF vOTU inh: CCHFV vOTU protease inhibition | Pep-AMC fluorescence | inhibition, % at 11.5 µM | actives 0.55% (n = 370,000) | AID 651958; further: 0% = vehicle wells with enzyme and 100% = no enzyme wells
GDH-TPI inh: counter-screen for M. tuberculosis FBA inhibitors: GDH-TPI coupled enzymes; GDH-TPI coupled enzyme counterscreen, NADH absorbance; inhibition, % at 4.8 µM; actives 1.2% (n = 360,000); AID 588335;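 further: 0% = DMSO wells and 100% = wells lacking the enzyme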
Active calls of the source: *; i = inactive; · = no result shown; + = active, no number. Unless noted, no stated cut-off is given here; in the data, active means inhibition above about 30%; inactive means the rest.

SMILES | RecA splice inh | FBA Mtb inh | Mtb betalactam | CCHF vOTU inh | GDH-TPI inh
CN(/N=C/c1ccccc1O)C(=S)c1ccccc1 | -1.8 | 0.9 | 11.0 | -3.1 | 32.2*
CC(=O)N(C)c1ccc(N=Nc2ccc3ncccc3c2)cc1 | · | 3.9 | · | 17.4 | 56.4*
COc1ccc(Cc2nnc(SCC(=O)Nc3ccc(C)cc3)n(N)c2=O)cc1 | -0.3 | -3.3 | -5.8 | 29.9* | 1.4
CN1CCN(c2ccc3c(c2)Oc2ccccc2CN(Cc2cn(Cc4ccc(C(F)(F)F)cc4)nn2)S3(=O)=O)CC1 | · | · | · | 27.0 | ·
CCCCCc1ccc(NC(=O)OCCN2C(=O)CCC23CCC(c2ccccc2)CC3)cc1 (configuration not stated) | · | · | · | 8.5 | ·
O=C(N=C1SC2CS(=O)(=O)CC2N1c1ccc(Br)cc1F)C1CC1 (configuration not stated) | -5.8 | 3.0 | 1.4 | 1.2 | 3.1
Nc1cccc(-c2nc3ccc(N)cc3s2)c1 | -61.9 | 163.9* | 37.0 | -209.1 | 22.9
CCN=C1NC(c2ccc(F)cc2)C(C(=O)OC)=C(C)N1Cc1ccccc1C(F)(F)F (configuration not stated) | · | · | · | 1.3 | ·
CCCCN(CC)CCNC(=O)c1cn(CCOC)c(=O)c2c1c1ccccc1n2C | -1.9 | 23.4 | 8.2 | -21.0 | 4.6
CCCc1cc(=O)oc2cc(OCC(=O)N3CCN(Cc4ccc5c(c4)OCO5)CC3)ccc12 | 2.1 | 15.1 | -9.4 | 9.6 | 7.1
Cc1ccc(-c2nnc(SCC(=O)Nc3ccc(F)cc3F)n2Cc2ccco2)cc1 | · | · | · | 4.1 | ·
COc1cc(/C=N/NC(=O)c2ccc(NC(=O)C3CCCCC3)cc2)ccc1O | 0.9 | -2.4 | 5.2 | 15.0 | 35.0*
C/C(=N\NS(=O)(=O)c1ccc(C)c([N+](=O)[O-])c1)c1cc2ccccc2o1 | 1.3 | -3.3 | -11.8 | -1.1 | 40.8*
O=C(N/N=C\C=C\c1ccc2c(c1)OCO2)C1COc2ccccc2O1 (configuration not stated) | -1.2 | 4.2 | 6.0 | 6.0 | 39.7*
Cn1c2c(c(=O)n(C)c1=O)[C@@]1(C(=O)Nc3ccccc31)C(C#N)=C(N)O2 | 34.3* | 2.4 | 0.2 | 21.6 | 3.7
CCN(C(=O)C1CCCN1S(=O)(=O)c1cccnc1)c1ccccc1 (configuration not stated) | · | · | · | 8.5 | ·
CCOC(=O)C(=O)N(C)c1c(CC)nc2c(OCCC3CCCCC3)cccn12 | · | 3.6 | · | 16.9 | -2.2
COc1ccc(C(=O)N/N=C/c2ccc(SC)cc2)cc1 | -0.9 | -0.9 | -1.7 | 0.5 | 45.7*
CCOC(=O)C(=CNc1ncccc1C)C(=O)OCC | 2.7 | -0.6 | 12.7 | -4.0 | 38.0*
Nc1ccc2nc(N3CCOCC3)sc2c1 | 80.4* | -2.5 | 8.1 | 18.9 | 3.9
CC1(C)CC(=O)C=C(/C=C/c2ccccc2)C1 | · | 4.1 | -1.7 | 5.0 | 48.7*
O=C(O)[C@@H](c1ccccc1)N1Cc2ccccc2C1=O | 32.1* | 1.3 | -2.6 | 2.6 | 14.4
Cc1occc1C(=O)N/N=C/C=C/c1ccccc1 | 1.2 | -2.8 | 7.2 | 3.1 | 30.4
COC(=O)[C@]12C[C@H](CC(=O)NCCCN3CCCC3=O)C(=O)N(CCc3ccc(OC)c(OC)c3)C1=C[C@H](C(C)C)O[C@@H]2C1CC1 | · | · | · | -9.6 | ·
Cc1cc(C)nc(SCC(=O)N/N=C/c2cccn2-c2ccc(O)cc2)n1 | -0.1 | -0.4 | -7.5 | 14.2 | 17.2
SMILES | RecA splice inh | FBA Mtb inh | Mtb betalactam | CCHF vOTU inh | GDH-TPI inh
COc1ccc(N=C2S/C(=C\c3ccco3)C(=O)N2CC(C)C)cc1 | -1.4 | -1.3 | -3.2 | -6.1 | -2.5
CCOC(=O)C(=CNc1ccc(S(N)(=O)=O)cc1)C(=O)OCC | 0.0 | -0.8 | 2.0 | 11.7 | 40.5*
Cn1c(N2CCOCC2)nc(-c2ccccc2)c1-c1ccccc1 | 3.0 | 102.9* | 0.9 | -4.9 | 2.1
CCN(CC)c1ccc(N=Cc2c(O)[nH]c(=O)[nH]c2=O)cc1 | -5.3 | -6.3 | -9.9 | 27.9 | 35.0*
CC(C)(C)C1CCc2sc(-c3nnc(CCl)o3)cc2C1 (configuration not stated) | 51.4* | 2.3 | 98.7 | 1.2 | -7.9
CSc1nc2nc(C(F)(F)F)cc(-c3ccccc3)n2n1 | 0.8 | 33.8* | -5.9 | -21.3 | 24.3
c1ccc2nc(-c3nc4ccccc4[nH]3)ccc2c1 | 0.5 | 23.4 | 93.9 | -12.2 | 35.6*
COc1ccc(C2=NN(C(=O)c3ccco3)C(c3cccs3)C2)cc1OC (configuration not stated) | · | -1.8 | · | 15.9 | 38.0*
CC(C)c1[nH]nc2c1C(c1cccc(C(F)(F)F)c1)N(Cc1ccccc1)C2=O (configuration not stated) | · | · | · | 28.4 | ·
N#Cc1nc(Cc2cccc3ccccc23)oc1NCCCN1CCOCC1 | -4.5 | -2.0 | 3.7 | 19.4 | 4.8
N#Cc1ccc(OCC(=O)OCC(=O)N2CCc3ccccc32)cc1 | · | 0.4 | · | 4.2 | 3.1
O=C(O)c1ccc([N+](=O)[O-])c2c1C(=O)c1ccccc1C2=O | 47.2* | -7.2 | -1.5 | 20.5 | 2.4
CCOC(=O)Cc1csc(NC(=O)/C=C/c2ccc(Br)o2)n1 | -16.6 | -2.6 | -1.3 | 4.6 | 75.3*
CCNC(=O)Nc1ccc2c(c1)c(=O)n(C)n2CC=C(C)C | · | 173.2* | · | -171.2 | 3.6
CCc1ccc(S(=O)(=O)ON2C(=O)c3ccccc3C2=O)cc1 | 27.7 | 30.2* | · | -20.5 | 14.2
C=CCN(CC#Cc1ccccc1)Cc1ccc(OC)cc1OC | · | · | · | 7.3 | ·
CCN(CC)Cc1c[nH]c2c(C(=O)OC)cccc12 | 1.2 | 67.0* | 9.2 | -12.7 | 19.7
COCCNC(=O)/C(C#N)=C/c1cc(C)n(C2CCCCC2)c1C | -1.2 | 0.0 | 4.2 | 18.4 | 30.0
Cc1ccc2[nH]cc(C(=O)NCc3cccs3)c(=O)c2c1 | 0.4 | 0.2 | -2.0 | -2.4 | -4.1
COc1ccc([C@H]2CC(=O)C=C(c3cccc4c3sc3ccccc34)C2)cc1OC | · | 0.3 | 54.0 | 2.4 | 19.8
Cn1nc(NC(=O)C(F)(F)F)c2ncc(-c3ccccc3)nc21 | · | 6.2 | · | 5.7 | 31.9*
Cc1c(C(=O)OCC(=O)NC2CCCCC2)oc2ccccc12 | · | 4.0 | 1.9 | 6.3 | 3.2
O=C(CSc1nnc(-c2ccc(Cl)cc2)n1-c1ccccc1)Nc1ccc(Oc2ccccc2)cc1 | · | · | · | -0.1 | ·
O=C(NCc1ccccc1)C(c1ccccc1F)n1c(=O)c(-c2cc3ccccc3[nH]2)nc2ccccc21 (configuration not stated) | · | · | · | -24.6 | ·
CN(CCO)S(=O)(=O)c1ccc2c(c1)C(=NNC(N)=O)c1cc(S(=O)(=O)N(C)CCO)ccc1-2 | -1.3 | 2.6 | -5.0 | 16.5 | 56.2*
SMILES | RecA splice inh | FBA Mtb inh | Mtb betalactam | CCHF vOTU inh | GDH-TPI inh
CCOc1ccc(CCNS(=O)(=O)c2c(C)nc3scc(C)n3c2=O)cc1OCC | · | -0.7 | 9.0 | 3.6 | 33.2*
Cc1c(-c2ccccc2)nc2ccccc2c1C(=O)NCc1cccs1 | 0.3 | 2.0 | -0.6 | 15.3 | -0.4
CCN(C(=O)COC(=O)/C=C/c1ccc(C)o1)c1c(N)n(Cc2ccccc2)c(=O)[nH]c1=O | · | 0.6 | · | 8.3 | 21.5
CCOC(=O)c1nc2sc(C)c(C)c2c(=O)[nH]1 | -4.1 | 126.1* | 0.3 | -86.2 | 14.3
Cc1cc(C)cc(NC(=O)NCCCN2CCN(c3ccc(F)cc3)CC2)c1 | · | · | · | -2.5 | ·
C=CCSc1nnc(-c2ccccc2N=Cc2c(C)[nH]n(-c3ccccc3)c2=O)c(=O)[nH]1 | · | 0.2 | 62.2 | 14.8 | 42.8*
COc1ccc(CCNC(=O)Nc2ccc3c(c2)c(=O)n(C)n3CC=C(C)C)cc1OC | · | 147.7* | · | -130.4 | 2.7
COC(=O)C1CN(Cc2ccc(Cl)cc2)CCS(=O)(=O)N1Cc1cn(Cc2ccc(OC)cc2)nn1 (configuration not stated) | · | · | · | -5.6 | ·
O=C(O)c1ccc(/C=N/NC(=S)NCCN2CCOCC2)cc1 | -2.0 | -4.8 | -2.8 | 19.8 | 46.3*
CCOc1cc(CCNC(=O)c2cc(-c3ccccc3)c(N3CCOCC3)s2)ccc1OC | · | · | · | 19.3 | ·
